Measurements reported in article PMC10668032, “Altered binding affinity of SIX1-Q177R correlates with enhanced WNT5A and WNT pathway effector expression in Wilms tumor”.
The full ranking holds about 33,000 sequences; the median of “e-score” is about -0.05, and the highest 2% start at about 0.38. The full list was thinned out, with the highest values kept by preference.

Each sequence was assayed against T1, SIX1-Q177R homeodomain (human, UniProt Q15475 108-198, Q177R) (assay: universal protein binding microarray; Universal all-10-mer PBM (8x60K, AMADID 030236), 300 nM GST-tagged protein, Alexa Fluor 488 anti-GST; buffer, salt, pH and temperature not stated (as in Berger); high values mean tight binding). Conditions: protein: ivt; tags: N-terminal GST; dsDNA, one strand shown.
T1 sequence: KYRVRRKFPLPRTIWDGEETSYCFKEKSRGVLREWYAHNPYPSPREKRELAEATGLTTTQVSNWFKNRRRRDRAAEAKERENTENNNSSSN
Summary of the method: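 GST-tagged homeodomains were made by in vitro transcription/translation and quantified by anti-GST western blot against a recombinant GST standard curve. They were applied in duplicate at 300 nM final concentration to universal 'all 10-mer' protein binding microarrays (8×60K format). Binding was quantified as 8-mer E-scores with the Universal PBM Analysis Suite.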

Row | Sequence | binding signal
1 | ACTACCCC | 0.267 ± 0.00871 E-score
2 | ACTAGCAC | 0.194 ± 0.00984 E-score
3 | GCGTGTCA | 0.4332 ± 0.000573 E-score
4 | GAGTGCAC | 0.195 ± 0.00266 E-score
5 | CAAGTGTC | 0.379 ± 0.0101 E-score
6 | AGGGTGTA | 0.475 ± 0.00846 E-score
7 | AGTGTCTC | 0.329 ± 0.00361 E-score
8 | ACACGTCT | 0.344 ± 0.0192 E-score
9 | ACACGACC | 0.4169 ± 0.00152 E-score
10 | CACTACTC | 0.21 ± 0.00852 E-score
11 | GGTTTACA | 0.16 ± 0.0137 E-score
12 | GCACCCGC | 0.227 ± 0.0318 E-score
13 | ACACGGCA | 0.3737 ± 0.00357 E-score
14 | CATGTGTA | 0.2594 ± 0.00165 E-score
15 | CACCGAGG | 0.2466 ± 0.00166 E-score
16 | CACGGACA | 0.298 ± 0.0109 E-score
17 | AGTAACCC | 0.201 ± 0.0162 E-score
18 | ATTACACC | 0.479 ± 0.0126 E-score
19 | AGCGACAC | 0.465 ± 0.00955 E-score
20 | ACCCCCTC | 0.324 ± 0.00733 E-score
21 | ACCCGGGT | 0.377 ± 0.0131 E-score
22 | CGGGATCC | 0.209 ± 0.0344 E-score
23 | CACTAAGA | 0.17 ± 0.0243 E-score
24 | ACACAACC | 0.219 ± 0.0237 E-score
25 | CTACACGC | 0.4033 ± 0.000742 E-score

Row | Sequence | binding signal
26 | GGTGTAGA | 0.4728 ± 0.00114 E-score
27 | GGTATACA | 0.269 ± 0.00593 E-score
28 | AGTACCCA | 0.175 ± 0.0132 E-score
29 | CAACACCC | 0.456 ± 0.00535 E-score
30 | CCCAAACG | 0.169 ± 0.00462 E-score
31 | CGCGACCC | 0.169 ± 0.0418 E-score
32 | ACACAAAG | 0.236 ± 0.0826 E-score
33 | ACACGATG | 0.3915 ± 0.00105 E-score
34 | ACACCCGC | 0.4623 ± 0.00219 E-score
35 | CACGCTGG | 0.159 ± 0.00563 E-score
36 | ACCCGGAC | 0.171 ± 0.0263 E-score
37 | AGCACCGC | 0.288 ± 0.023 E-score
38 | AGTGTAAC | 0.419 ± 0.0327 E-score
39 | ACCAGTGA | 0.189 ± 0.0202 E-score
40 | GAGTGTGC | 0.184 ± 0.00494 E-score
41 | CACCCCAC | 0.355 ± 0.0406 E-score
42 | CGCCGCAC | 0.151 ± 0.00857 E-score
43 | ATTCGACA | 0.163 ± 0.00531 E-score
44 | CACTCGAC | 0.211 ± 0.00795 E-score
45 | GCGTACAC | 0.4123 ± 0.00366 E-score
46 | GCGGGGGA | 0.157 ± 0.00972 E-score
47 | ACACGCCT | 0.416 ± 0.0145 E-score
48 | GTGTCACA | 0.462 ± 0.00507 E-score
49 | CCTTGTAA | 0.244 ± 0.024 E-score
50 | GGGGTATA | 0.274 ± 0.0131 E-score

Row | Sequence | binding signal
51 | AATTGCAC | 0.151 ± 0.0498 E-score
52 | ATTGTGTC | 0.219 ± 0.0744 E-score
53 | CACCTGGC | 0.152 ± 0.00727 E-score
54 | CACTATAA | 0.253 ± 0.0572 E-score
55 | ACCGCGTG | 0.246 ± 0.00416 E-score
56 | AACACGGT | 0.383 ± 0.0148 E-score
57 | AACACCCA | 0.4561 ± 0.00225 E-score
58 | AAGCTACA | 0.178 ± 0.0271 E-score
59 | ACACTGCA | 0.385 ± 0.00749 E-score
60 | CAACTACA | 0.2474 ± 0.00148 E-score
61 | CCCCACGA | 0.1526 ± 0.000735 E-score
62 | ACTCCTGA | 0.206 ± 0.00412 E-score
63 | ATTACCCC | 0.294 ± 0.00817 E-score
64 | CCCGTGTA | 0.453 ± 0.00915 E-score
65 | CCGAGCAC | 0.178 ± 0.0032 E-score
66 | AGGTATCG | 0.33 ± 0.00862 E-score
67 | CCGAATAC | 0.163 ± 0.00356 E-score
68 | GTGTGGAA | 0.193 ± 0.0214 E-score
69 | CAAACTAG | 0.152 ± 0.0273 E-score
70 | CAGTGTAG | 0.4232 ± 0.00358 E-score
71 | ACCTCGGG | 0.273 ± 0.0151 E-score
72 | CGCATTAC | 0.204 ± 0.0114 E-score
73 | ACACGTGT | 0.4552 ± 0.00158 E-score
74 | AGACACCT | 0.4528 ± 0.0033 E-score
75 | GAACACCA | 0.4685 ± 0.000778 E-score

Row | Sequence | binding signal
76 | AGATACCC | 0.278 ± 0.0188 E-score
77 | CACTAAAG | 0.185 ± 0.042 E-score
78 | GAGGTGTA | 0.466 ± 0.00775 E-score
79 | CACCATGG | 0.343 ± 0.0218 E-score
80 | ACGGGGGA | 0.208 ± 0.00871 E-score
81 | GCACGACA | 0.2099 ± 0.000516 E-score
82 | CACCCGGG | 0.327 ± 0.0154 E-score
83 | ACACACTA | 0.267 ± 0.012 E-score
84 | ACACTTAG | 0.355 ± 0.0376 E-score
85 | CGCCGGCG | 0.192 ± 0.0602 E-score
86 | ATTTACAC | 0.451 ± 0.0245 E-score
87 | ATGTACCC | 0.19 ± 0.00303 E-score
88 | GTGTGAAC | 0.362 ± 0.00749 E-score
89 | CCATAACA | 0.2144 ± 0.000806 E-score
90 | CACGAGCA | 0.242 ± 0.0191 E-score
91 | ATAAGGTG | 0.217 ± 0.0216 E-score
92 | CTGGGGTA | 0.194 ± 0.0256 E-score
93 | AGTGTCTG | 0.302 ± 0.0115 E-score
94 | GCACCCCA | 0.257 ± 0.053 E-score
95 | CCCTTTGC | 0.219 ± 0.0339 E-score
96 | CTCCCCTA | 0.159 ± 0.0508 E-score
97 | CGATCCAC | 0.2384 ± 0.00175 E-score
98 | CGGTGCTC | 0.218 ± 0.0427 E-score
99 | ACACTAAA | 0.345 ± 0.0117 E-score
100 | ACCTCACA | 0.244 ± 0.00679 E-score

Row | Sequence | binding signal
101 | CGCGCACC | 0.193 ± 0.014 E-score
102 | ACACTCAA | 0.39 ± 0.0152 E-score
103 | CTCGTACA | 0.17 ± 0.0125 E-score
104 | GGTTTAAC | 0.1932 ± 0.000396 E-score
105 | ACCTAGAG | 0.175 ± 0.0492 E-score
106 | CCCGCCAC | 0.195 ± 0.0268 E-score
107 | AAGCGACA | 0.229 ± 0.0424 E-score
108 | AAAACACA | 0.188 ± 0.0109 E-score
109 | CACCTCTA | 0.295 ± 0.0114 E-score
110 | GTGTACCA | 0.4446 ± 0.00264 E-score
111 | CCCCGTGC | 0.244 ± 0.0265 E-score
112 | CGGATACA | 0.294 ± 0.0106 E-score
113 | TGTCGGAA | 0.233 ± 0.0472 E-score
114 | AAAGAGTG | 0.186 ± 0.0198 E-score
115 | GGTCGAAC | 0.22817 ± 0.00017 E-score
116 | ACCTGGAG | 0.222 ± 0.0157 E-score
117 | ACTGTGTC | 0.155 ± 0.074 E-score
118 | ACGGAACA | 0.212 ± 0.00638 E-score
119 | CGGGCACA | 0.1994 ± 0.000764 E-score
120 | AGGGGTGC | 0.221 ± 0.0348 E-score
121 | ACCCGTGC | 0.1616 ± 0.000424 E-score
122 | ATCCCGGG | 0.209 ± 0.0458 E-score
123 | CACCCACA | 0.365 ± 0.00539 E-score
124 | GCACCCTA | 0.226 ± 0.0182 E-score
125 | CCAGTTTA | 0.227 ± 0.00151 E-score

Row | Sequence | binding signal
126 | CACTGGGC | 0.154 ± 0.00412 E-score
127 | CGTGTTTA | 0.346 ± 0.0127 E-score
128 | AGTGTTTA | 0.296 ± 0.0461 E-score
129 | GGGACACA | 0.232 ± 0.0537 E-score
130 | ATAACTCC | 0.181 ± 0.0433 E-score
131 | CGGGATCA | 0.269 ± 0.00773 E-score
132 | GCACAACA | 0.156 ± 0.0323 E-score
133 | GCTGACAC | 0.444 ± 0.00725 E-score
134 | AAACCACA | 0.2156 ± 0.00176 E-score
135 | CGGGAGTA | 0.26 ± 0.0317 E-score
136 | GGGTGTTA | 0.475 ± 0.00715 E-score
137 | GTGTTATA | 0.432 ± 0.0299 E-score
138 | TATCAACA | 0.288 ± 0.0159 E-score
139 | CACCAAGG | 0.265 ± 0.0125 E-score
140 | ACGTAGTG | 0.23 ± 0.0205 E-score
141 | CCGAGTGA | 0.156 ± 0.00131 E-score
142 | ACCTGGGA | 0.186 ± 0.00272 E-score
143 | AGGGGGAT | 0.23 ± 0.0203 E-score
144 | CCGACTCC | 0.159 ± 0.044 E-score
145 | AGGGGTTC | 0.193 ± 0.0251 E-score
146 | ACACACCA | 0.415 ± 0.0235 E-score
147 | CGCGTGTA | 0.43 ± 0.00692 E-score
148 | GTGTGCAA | 0.252 ± 0.0153 E-score
149 | ATACACAG | 0.187 ± 0.0325 E-score
150 | AGAAGGTG | 0.302 ± 0.0205 E-score

Row | Sequence | binding signal
151 | AGACACGC | 0.346 ± 0.00786 E-score
152 | ACGCCCAA | 0.176 ± 0.019 E-score
153 | TACACTAA | 0.381 ± 0.0182 E-score
154 | ACCCGGCG | 0.235 ± 0.0231 E-score
155 | GAGACACC | 0.462 ± 0.0147 E-score
156 | CCAACACA | 0.163 ± 0.0809 E-score
157 | ATAGGTAC | 0.166 ± 0.021 E-score
158 | CTGATACA | 0.24 ± 0.00405 E-score
159 | CACCGCGA | 0.238 ± 0.0133 E-score
160 | CACAGGTG | 0.307 ± 0.0159 E-score
161 | GGGTGATA | 0.218 ± 0.0149 E-score
162 | CACGAACG | 0.207 ± 0.0299 E-score
163 | ACACCTCT | 0.467 ± 0.0079 E-score
164 | CGAGTCGA | 0.151 ± 0.006 E-score
165 | GACACCGC | 0.487 ± 0.00552 E-score
166 | AGACCCCT | 0.155 ± 0.0162 E-score
167 | TCGTGTCA | 0.4434 ± 0.00419 E-score
168 | AACACCAC | 0.4833 ± 0.00244 E-score
169 | GGTGTTAC | 0.474 ± 0.00578 E-score
170 | ATACCCCC | 0.364 ± 0.0151 E-score
171 | AGGTACAC | 0.452 ± 0.00159 E-score
172 | CACACGTC | 0.221 ± 0.00539 E-score
173 | ACTCACAC | 0.3 ± 0.0164 E-score
174 | CCAGTAAC | 0.161 ± 0.0301 E-score
